Gal4-VP16 FLuc: counter-screen for ROR gamma inhibitors: Gal4-VP16 reporter. Potency, µM (doses to about 53.6 µM), without a hit: at the top dose activity, negative = inhibition, most hits filed as inhibitors. Drosophila S2 Gal4-VP16 UAS-luciferase, luminescence, 20 h. actives 3.5% (n = 310,000);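 further: Gal4-VP16 expression switched on by copper sulfate through the metallothionein promoter; potency means the concentration at half of the fitted maximal effect; nearly all actives have a fitted effect of over 50% in size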
RORg inh: ROR gamma (mouse) transcription inhibition | P51450 | Drosophila S2 Gal4-RORgamma UAS-luciferase reporter, 20 h | Potency, µM (top dose mostly 53.6 µM), for the others: top-dose activity change, negative = inhibition, most hits filed as inhibitors | actives 5.4% (n = 310,000); further: potency means the concentration at half of the fitted maximal effect; nearly all actives have a fitted effect of over 60% in size
Target sequence (P51450 whole entry, looked up, the tested form may be a part): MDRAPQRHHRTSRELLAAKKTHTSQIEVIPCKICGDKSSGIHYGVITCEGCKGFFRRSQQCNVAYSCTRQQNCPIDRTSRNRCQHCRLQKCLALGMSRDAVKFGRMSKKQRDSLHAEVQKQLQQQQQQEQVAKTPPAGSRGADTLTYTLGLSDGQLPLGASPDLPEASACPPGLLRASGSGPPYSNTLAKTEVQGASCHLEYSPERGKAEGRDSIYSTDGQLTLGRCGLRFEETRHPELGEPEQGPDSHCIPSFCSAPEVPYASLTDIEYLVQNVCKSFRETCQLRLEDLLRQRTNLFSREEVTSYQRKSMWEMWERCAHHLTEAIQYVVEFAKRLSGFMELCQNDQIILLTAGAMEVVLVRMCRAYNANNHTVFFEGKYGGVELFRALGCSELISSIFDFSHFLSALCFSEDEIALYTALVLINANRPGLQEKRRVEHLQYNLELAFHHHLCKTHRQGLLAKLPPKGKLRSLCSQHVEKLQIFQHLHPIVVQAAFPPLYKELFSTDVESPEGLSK
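Compounds are pin-transferred onto Drosophila Schneider cells expressing a copper-inducible Gal4–ROR gamma transactivation domain fusion. After 1 hr, copper sulfate is added to 700 uM final; luciferase is read 20 hr later.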
TDP1 cell noCPT: qHTS for Inhibitors of human tyrosyl-DNA phosphodiesterase 1 (TDP1): qHTS in cells in absence of CPT; DT40 Tdp1-/- hTDP1 cells, no CPT, ATP luminescence, 48 h; AID 686978, 2013; Potency, µM (titrated, usually from 46.2 µM), inactives show at the highest dose activity change, negative = growth inhibition, actives largely listed as inhibitors; actives 15% (n = 420,000); further: potency means the concentration at half of the fitted maximal effect; nearly all actives have a fitted effect of over 55% in size
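Seeded 400 DT40-hTDP1 cells/well (vehicle DMSO, no 20 nM CPT); pinned compounds; ≥48 hr at 37 °C; CellTiter-Glo luminescence as viability measure.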
ELG1 DNA repair: blocks ELG1-dependent DNA repair in HEK293T cells. HEK293T ELG1-luciferase reporter, luminescence, 16 h; DNA damage induced by 5-fluorouridine. Potency, µM (doses to about 46.1 µM), without a hit: top-dose activity change, negative = inhibition, most hits filed as inhibitors. actives 2.3% (n = 330,000); further: potency means the concentration at half of the fitted maximal effect; nearly all actives have a fitted effect of over 55% in size
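DMSO vehicle served as the neutral condition. Each well held 2,000 cells given 5-fluorouridine plus compound; after 16 hr at 37 °C/5% CO2, ONE-Glo was added and luciferase measured 30 min later.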
DT40 TDP1 CPT: growth inhibition of DT40 Tdp1-/-;hTDP1 cells with camptothecin (screen for TDP1 inhibitors) | actives 12% (n = 420,000) | Potency, µM (highest dose often 46.2 µM), for inactives: at the top dose activity change, negative = growth inhibition, hits mostly inhibitors | AID 686979 | chicken DT40 Tdp1-/-;hTDP1 cells + 20 nM CPT, ATP luminescence, 48 h; further: potency means the concentration at half of the fitted maximal effect; nearly all actives have a fitted effect of over 55% in size
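Chicken DT40 Tdp1-/- cells stably complemented with human TDP1 were seeded at 400 cells/well in medium containing 20 nM camptothecin, exposed to pin-transferred compounds, and grown at 37 °C for at least 48 hr. Viability was read as ATP luminescence.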
IL1B secr inh: blocks inflammasome-driven IL-1 beta release; THP-1 LPS/ATP IL-1B secretion, AlphaLISA, 16 h; hits give low values; activity change, % at 57.5 µM; AID 743279; actives 4.7% (n = 360,000); in the data active means activity change below about -50%; inconclusive means mostly about -30% to -49%
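THP-1 cells pretreated 1 hr with compounds (up to 57.5 uM final), then stimulated with LPS (250 ng/mL final) plus ATP (1.25 mM final); secreted IL-1B measured by AlphaLISA after 16 hr, decreased signal indicating inhibition.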
Starred values were filed as active, the others as inactive; ? = inconclusive; · = no result given; [ ] = remark or other dose. The list is not random: actives were taken first. Their share in the collection is about 21%. Unless noted, the call rests on the fitted dose curve; in most records, active means well fitted curve in the direction sought with a large enough effect; inconclusive means small, poorly fitted or top-dose-only effect, or another doubt; inactive means no such curve, though single readings can be large; an effect the other way counts as inactive or inconclusive. On the % scale 0 is the no-effect control and ±100 the full control effect.

SMILES | Gal4-VP16 FLuc | RORg inh | TDP1 cell noCPT | ELG1 DNA repair | DT40 TDP1 CPT | IL1B secr inh
COc1ccc(-c2coc3c(C(=O)NCCN4CCOCC4)cccc23)c(C)c1 | · | · | ? | · | ? | -20
COc1cc(C(=O)Nc2nnc(C)s2)cc(OC)c1OC | 6% | 7.1µM* | -2% | 24% | 10% | -7
O=C(NCCC(=O)N1CCN(c2cccc(Cl)c2)CC1)c1ccc(Br)cc1 | · | · | ? | ? | ? | -55*
COc1ccc(Cl)cc1NC(=O)Cn1c(=O)n(Cc2ccco2)c(=O)c2cccnc21 | · | · | 16µM* | · | ? | ·
COc1ccc(C(CC(=O)NCc2ccc(Cl)cc2)N2Cc3ccccc3C2=O)cc1OC (stereo unspecified) | · | · | 13µM* | · | 18µM* | ·
CCc1cccc(NC(=O)Cn2c(=O)n3nc(-c4cccc(F)c4)nc3c3ccccc32)c1 | · | · | 4.6µM* | · | 3.7µM* | ·
N#CCN(C(=O)CSc1nnc(C2CC2)n1C1CC1)c1ccccc1 | · | · | -1% | · | -1% | -3
Cc1ccc2nc(-c3cccc(NC(=O)c4ccc5c(c4)OCCO5)c3)oc2c1 | -4% | ? | ? | ? | -16% | 5
O=C(c1ccncc1)N1CCC2(CCN(Cc3ccccc3)CC2)CC1 | 9% | -14% | -1% | · | 4% | ·
O=C(Nc1cccnc1)c1ccc([N+](=O)[O-])o1 | ? | -38% | 15µM* | ? | 9.2µM* | -92*
O=C(O)c1ccc2c3n(nc2c1)-c1ccc(Cl)cc1CO3 | 3.2µM* | 7.1µM* | -9% | 1% | -24% | 22
NC(=O)c1cccc2ccccc12 | -2% | -14% | 4% | 0% | -20% | -7
CCOC(=O)C(=Cc1ccc(OCc2ccc([N+](=O)[O-])cc2)c(OC)c1)C(=O)OCC | ? | 14µM* | 15µM* | 18µM* | 13µM* | -101*
CC(C)CN1CCN(CCCOC(=O)Nc2cccc3ccccc23)CC1C (stereo unspecified) | · | · | ? | · | -13% | -7
COC(=O)[C@H](COC(C)(C)C)NC(=O)O[C@@H]1Cc2cc(OC)ccc2O[C@H]1c1cccc(OC)c1 | -3% | 10% | · | · | · | ·
CCCCN(CC)CCCNC(=O)CCN1N=C(c2ccc(OC)cc2)CCC1=O | · | · | -12% | · | -1% | ·
Cc1ccc(-n2c(-c3cnccn3)n[nH]c2=S)c(Br)c1 | -26% | 7.9µM* | 9% | -8% | ? | 49
COc1ccc(-c2coc3c(C(=O)NCCc4ccccc4)cccc23)c(C)c1 | · | · | 16µM* | · | 16µM* | -28
COc1cccc(-n2c(-c3ccco3)nc3c(cnn3-c3ccc(C)cc3)c2=O)c1 | · | · | 15µM* | · | 15µM* | ·
CCN1C(=O)CC(C(C)C)N(C2CCCC2)c2nc(Nc3ccc(C(=O)NC4CCN(C)CC4)cc3OC)ncc21 (stereo unspecified) | · | · | ? | · | ? | -74*
COCCCn1c(=N)c(C(N)=S)cc2c(=O)n3cccc(C)c3nc21 | · | · | 23µM* | · | 18µM* | -68*
Fc1ccc(NC(=S)Nc2cccc(Cl)c2)cc1 | -11% | ? | ? | 0% | ? | -8
CCc1ccc2c(c1)C(c1cccs1)=NNC(c1cccnc1)=N2 | 0% | 24% | -28% | -6% | -29% | -2
CCCCCCCC1=Cc2ccc(F)cc2C(C(C(C)=O)C(=O)OC)N1C(=O)OC (stereo unspecified) | 22% | 2% | · | · | · | ·
CC(=O)Nc1cc2c(cc1[N+](=O)[O-])-c1ccccc1C2=NO | · | · | -12% | · | ? | 17
SMILES | Gal4-VP16 FLuc | RORg inh | TDP1 cell noCPT | ELG1 DNA repair | DT40 TDP1 CPT | IL1B secr inh
c1ccc(COc2ccc(-c3cc4nc(NCCCn5ccnc5)ccn4n3)cc2)cc1 | · | · | 16µM* | · | 23µM* | -15
CCOc1ccc(-n2c(C)nc3cc(C(=O)NCc4ccc(C)cc4)ccc32)cc1 | · | · | 16µM* | · | ? | ·
O=C(Nc1ccc(F)c(Cl)c1)c1ccc2c(=O)n3c(nc2c1)CCCCC3 | 1% | 31% | 21µM* | ? | 16µM* | -10
N#Cc1nc(Cc2ccccc2)oc1N1CCN(c2ccccc2)CC1 | 3% | ? | ? | -7% | 10µM* | ?
Cc1ccc(S(=O)(=O)N2C[C@@]3(O)Cn4c(=O)ccc(=O)n4C[C@@]3(OC(=O)NCc3ccccc3F)C2)cc1 | · | · | -20% | · | 0% | ?
CCCC[C@H](NC(=O)[C@@H]1CCCN1C(=O)[C@H]1CCCN1C(=O)[C@H](Cc1ccccc1)NC(=O)[C@@H](Cc1c[nH]c2ccccc12)NC(=O)[C@H](C)NC(=O)[C@H](CCCN=C(N)N)NC(=O)OC(C)(C)C)C(N)=O | -2% | 12% | · | · | · | ·
C#CCSc1nc(=O)c2cccnc2n1-c1ccc(C)cc1 | 0% | -9% | 5.8µM* | 4% | 5.2µM* | 26
Cc1ccc(Cl)cc1NC(=O)c1cnc(N2CCCCC2)c2ccccc12 | · | · | 13µM* | · | 18µM* | ·
COC(=O)NC(CC(C)=O)c1cccc(C)c1 (stereo unspecified) | 5%[10 µM] | 1%[10 µM] | · | · | · | ·
COc1cccc(CNc2ccc3c(c2)CCC3)c1 | -5% | -18% | -14% | ? | -11% | 17
CCc1c(C)[nH]n(-c2nc(-c3cccc([N+](=O)[O-])c3)cs2)c1=O | ? | 10µM* | ? | 3% | ? | -3
CCOC(=O)c1cnn(CCOC(=O)c2ccccc2)c1NC(=O)c1ccccc1 | 10% | 9% | ? | -11% | -8% | -3
COc1ccc(OC)c(NC(=O)c2ccc(-c3csc(C)n3)cc2)c1 | 13% | -19%[1.91 µM] | ? | ? | ? | -1
Cc1onc(-c2c(F)cccc2Cl)c1C(=O)OCC(=O)NC1CC1 | -6% | -5% | -20% | 0% | -2% | -6
CC/C(=N\NC(=S)Nc1cc(C)ccc1C)c1ccc(OC(F)F)cc1 | -100% | ? | 16µM* | ? | ? | 0
CC1CCCCC1NC(=O)CN1C(=O)NC(C)(c2cc(F)ccc2F)C1=O (stereo unspecified) | · | · | -1% | 24% | 4% | -13
CC(C)Oc1ccc(/C=N/NC(=O)C2CCCN2S(=O)(=O)c2ccc(Cl)cc2)cc1 (stereo unspecified) | -17% | 34% | 21µM* | · | ? | -1
O=[N+]([O-])c1ccc(CSc2ccc(S(=O)(=O)N3CCCC3)cn2)cc1 | · | · | 23µM* | ? | ? | 0
COc1ccccc1-c1nc(-c2ccccc2)nc(N2CCN(C)CC2)c1C#N | -19% | 14µM* | ? | 21µM* | -17% | -52*
CCN(CC)c1ccc(-c2nn3c(-c4cccnc4)nnc3s2)cc1 | ? | 12% | 21µM* | -13% | 18µM* | -6
CCn1c(SCc2ccccc2Cl)nc2ccccc21 | -5% | 10µM* | ? | ? | -24% | -4
CCOc1ccc(CCNC(=O)Cc2ccc(NC(=O)C3=C(C)OCCS3)cc2)cc1 | -5% | -21% | ? | ? | ? | -1

Compound activity from PubChem.
